Source: PubChem BioAssay (The Scripps Research Institute Molecular Screening Center)
GPR151 activ = activators of human GPR151 | Q8TDV0 | PathHunter beta-arrestin GPR151 cells, luminescence | activation, % at 11.2 µM | 1% of 650,000 active | AID 1508602; in the data active = activation above about 4.9%
FBW7 activator = activators of human E3 ligase FBW7; normalized activity (activation), % at 26.1 µM; AlphaScreen FBW7–phospho-cyclin E peptide binding, activator screen; 0.13% of 650,000 active; AID 1259310; in the data active = normalized activity above about 1.9%;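 note: purified mutant Fbw7 with reduced substrate affinity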
Target sequence (Q969H0 whole entry, looked up): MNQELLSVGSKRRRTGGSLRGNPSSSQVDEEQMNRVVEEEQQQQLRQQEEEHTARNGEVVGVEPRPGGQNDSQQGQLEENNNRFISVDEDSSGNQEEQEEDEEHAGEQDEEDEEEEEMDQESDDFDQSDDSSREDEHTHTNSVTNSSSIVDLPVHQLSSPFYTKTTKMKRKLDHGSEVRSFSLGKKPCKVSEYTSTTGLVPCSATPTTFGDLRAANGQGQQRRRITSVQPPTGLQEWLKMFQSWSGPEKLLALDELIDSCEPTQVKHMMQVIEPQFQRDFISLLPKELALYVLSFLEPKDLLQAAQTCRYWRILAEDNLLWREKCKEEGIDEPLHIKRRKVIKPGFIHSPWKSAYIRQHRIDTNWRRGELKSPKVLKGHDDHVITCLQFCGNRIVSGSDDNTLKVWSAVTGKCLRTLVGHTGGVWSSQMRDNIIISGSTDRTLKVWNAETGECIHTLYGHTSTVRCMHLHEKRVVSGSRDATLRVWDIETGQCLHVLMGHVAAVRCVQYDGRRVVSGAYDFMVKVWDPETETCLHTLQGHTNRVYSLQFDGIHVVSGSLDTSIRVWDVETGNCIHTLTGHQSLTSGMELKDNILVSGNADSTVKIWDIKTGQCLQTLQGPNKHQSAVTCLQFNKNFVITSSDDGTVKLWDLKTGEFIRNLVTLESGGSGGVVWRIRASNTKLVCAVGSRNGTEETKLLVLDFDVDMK
MITF primary = blocks human microphthalmia-associated transcription factor; O75030; AlphaScreen MITF homodimerization, bead proximity signal; inhibition, % at 2.6 µM; 0.91% of 650,000 active; AID 1259374; in the data active = inhibition above about 50%
TEAD-YAP inh = TEAD-YAP interaction inhibition. inhibition, % at 9.12 µM. 1.4% of 640,000 active. HEK-TIYL cells, TEAD-Gal4/YAP UAS-luciferase luminescence; in the data active = inhibition above about 32%
MITF inh conf = confirmation of human MITF inhibitors | 16% of 4,700 active | inhibition, % at 2.6 µM | AID 1259372 | shares compounds with MITF primary | AlphaScreen MITF homodimerization, biotin/His-MITF beads;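 active = inhibition above a cutoff derived from the DMSO control wells, cut at about 28% in these data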;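 note: inhibitors lower the bead chemiluminescence by keeping MITF from dimerizing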
AlphaScreen intf2 = optically interferes with AlphaScreen signal; shares compounds with MITF primary; LysRS AlphaScreen counterscreen, signal interference, triplicate; inhibition, % at 2.6 µM; 7.6% of 4,700 active;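 active = inhibition above a cutoff derived from the DMSO control wells, cut at about 30% in these data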
A number is an active result; 0 = inactive; - = no result shown. Sampled rows, rich in hits. Any-hit rate of the full collection: about 3.4%.

SMILES | GPR151 activ | FBW7 activator | MITF primary | TEAD-YAP inh | MITF inh conf | AlphaScreen intf2
CN(CCc1ccccn1)Cc1ccc([N+](=O)[O-])cc1 | 0 | 0 | 75 | 0 | 0 | 0
O=C(CSCC(=O)N1CCCCC1)Nc1nc(-c2cccs2)cs1 | 0 | 0 | 0 | 0 | - | -
C=C/C=C(\C(C)=C(C)C)N(C(C)=O)C1=NCCCS1 | 0 | 0 | 65 | 0 | 0 | 0
CCCCn1c(SC(CC)C(=O)Nc2ccc3c(c2)OCO3)nc2ccsc2c1=O (centres undefined) | 0 | 0 | 69.0 | 0 | 0 | 0
CCn1c(SCC(=O)Nc2ccc(C)c(N)c2)nnc1-c1ccc(Cl)cc1 | 0 | 0 | 0 | 0 | - | -
COc1cc(/C=C2\C(=O)ON=C2c2ccccc2)ccc1OCc1ccc(Cl)cc1 | 0 | 0 | 0 | 0 | - | -
COC(=O)CCNCC(c1ccco1)N1CCCCC1 (centres undefined) | 0 | 0 | 54 | 0 | 0 | 0
COc1ccc(CN2CCN(C3CCCC3)CC2)c(OC)c1OC | 0 | 0 | 52.3 | 0 | 0 | 0
O=C(NNC(=S)Nc1ccccc1)C(=O)NNC(=S)Nc1ccccc1 | 0 | 0 | 79 | 0 | 58 | 0
O=C(c1ccc([N+](=O)[O-])cc1)N1CCN(Cc2cccnc2)CC1 | 0 | 0 | 74 | 0 | 0 | 0
O=C(c1ccc(Br)s1)N1CCN(c2ccccc2)CC1 | 0 | 0 | 0 | 0 | - | -
CCCCCOC(=O)C1=C(C)NC2=C(C(=O)CC(C)(C)C2)C1c1ccccc1I (centres undefined) | 0 | 0 | 61 | 0 | 0 | 0
COc1ccc(C(CNC(=O)c2ccc(N)c([N+](=O)[O-])c2)N2CCCCC2)cc1 (centres undefined) | 0 | 0 | 0 | 0 | - | -
C[n+]1ccccc1/C=C/c1ccccc1 | 0 | 0 | 0 | 0 | - | -
COc1cc(OC)c(OC)cc1CN1CCN(Cc2cc(OC)c(OC)cc2OC)CC1 | 0 | 0 | 70.6 | 0 | 0 | 0
COc1cc(C2C3=C(CCCC3=O)Nc3nc(SC)[nH]c(=O)c32)cc(OC)c1OC (centres undefined) | 0 | 0 | 0 | 0 | - | -
CCN(CC)CCNS(=O)(=O)c1ccc2[nH]cc(C(=O)O)c(=O)c2c1 | 0 | 0 | 52.0 | 0 | 0 | 0
CN(C(=O)c1cccc(S(=O)(=O)N2CCCCC2)c1)c1ccccc1 | 0 | 0 | 0 | 0 | - | -
C=CCc1cc(Cl)ccc1OCCCN1CCN(CC)CC1 | 0 | 0 | 81 | 0 | 0 | 0
O=S(=O)(c1ccc(F)cc1)N1CCN(Cc2cccc(Br)c2)CC1 | 0 | 0 | 60 | 0 | 0 | 0
CC(C)C/C=N/NC(=O)c1ccc2c(c1)NC(=O)C(C)(C)O2 | 0 | 0 | 60 | 0 | 0 | 0
CC(=O)c1cccc(OCCN2CCN(C)CC2)c1 | 0 | 0 | 57 | 0 | 0 | 0
CN(CCc1ccccc1)C1CCCN(Cc2ccccn2)C1 (centres undefined) | 0 | 0 | 0 | 0 | - | -
COc1ccc(/C=C(\C#N)C(=O)Oc2ccc([N+](=O)[O-])c3cccnc23)cc1 | 0 | 0 | 54 | 0 | 51 | 99
CC1CCC(N2CCN(Cc3cccc(Cl)c3)CC2)CC1 (centres undefined) | 0 | 0 | 64 | 0 | 0 | 0
SMILES | GPR151 activ | FBW7 activator | MITF primary | TEAD-YAP inh | MITF inh conf | AlphaScreen intf2
CN=c1scc(C)n1/N=C/C1CCCCC1 | 0 | 0 | 96.6 | 0 | 0 | 0
Cc1cc(C)n(CCCNCC(O)COc2ccc(C(=O)c3ccccc3)cc2)n1 (centres undefined) | 0 | 0 | 60 | 0 | 0 | 0
O=C(C1CCN(Cc2nc3ccccc3[nH]2)CC1)N1CCN(c2ccc(F)cc2)CC1 | 0 | 0 | 58 | 0 | 0 | 0
C=CCc1cc(Cl)ccc1OCCCN1CCN(C)CC1 | 0 | 0 | 79.2 | 0 | 0 | 0
CCC(C)(C)c1ccc(OCCOCCn2cncn2)c(Cl)c1 | 0 | 0 | 67 | 0 | 0 | 0
CCCOC(=O)CN1C(=O)c2ccc(C(=O)OCCC)cc2C1=O | 0 | 0 | 0 | 0 | - | -
O=C(NNC(=S)Nc1cccc([N+](=O)[O-])c1)c1ccccn1 | 0 | 0 | 115 | 0 | 116 | 100
O=C(C1CCN(Cc2nc3ccccc3[nH]2)CC1)N1CCc2ccccc2C1 | 0 | 0 | 62 | 0 | 0 | 0
C1=CC2CC1CC2CN1CCN(C2CCCC2)CC1 (centres undefined) | 0 | 0 | 66.5 | 0 | 0 | 0
CC(=O)c1ccc(N2CCN(C(=O)Nc3ccc(C)cc3)CC2)cc1 | 0 | 0 | 0 | 0 | - | -
Cc1ccc(-c2cc(C(=O)Nc3ccccc3Br)c3ccccc3n2)cc1 | 0 | 0 | 56 | 0 | 0 | 0
CCOC(=O)c1c(NC(=O)C(C)Sc2nnc(CNC(=O)c3cccs3)n2CCc2ccccc2)sc2c1CCCCC2 (centres undefined) | 0 | 0 | 0 | 0 | - | -
NC(=O)COc1ccc(/C=C2\SC(N)=NC2=O)cc1 | 0 | 0 | 0 | 0 | - | -
O=C1CCCN1CCn1cnc2c(NCc3nc4ccccc4[nH]3)nc(Nc3ncccn3)nc21 | 0 | 0 | 0 | 0 | - | -
O=C(COc1ccc(F)cc1)N/N=C/c1cccc2cccnc12 | 0 | 0 | 59.1 | 0 | 27.9 | 86.1
O=C(c1ccc2c(=O)n(Cc3ccc(Cl)cc3)c(=S)[nH]c2c1)N1CCN(Cc2ccc3c(c2)OCO3)CC1 | 0 | 0 | 0 | 0 | - | -
COc1cc(OC)c(OC)cc1CN1CCN(Cc2ccccc2Br)CC1 | 0 | 0 | 0 | 0 | - | -
CC(C)CC(=O)N1CCN(CCCc2ccccc2)CC1 | 0 | 0 | 52 | 0 | 0 | 0
CCC(C)N1CCN(CC2CC3C=CC2C3)CC1 (centres undefined) | 0 | 0 | 72.8 | 0 | 0 | 0
c1ccc(CN2CCN(Cc3ccncc3)CC2)cc1 | 0 | 0 | 80 | 0 | 0 | 0
NC(=O)c1c(NC(=O)c2ccccc2Cl)sc2c1CCCC2 | 0 | 0 | 0 | 0 | - | -
O=C1N/C(=C/c2ccc3c(c2)OCO3)C(=O)N1c1cccc(Cl)c1 | 0 | 0 | 0 | 0 | - | -
CCCOc1ccc(/C=N/NC(=O)Cn2cnc3c2c(=O)n(C)c(=O)n3C)cc1 | 0 | 0 | 0 | 0 | - | -
CCOC(=O)C1CCCN(CCc2ccccc2)C1 (centres undefined) | 0 | 0 | 59 | 0 | 0 | 0
CCC(C(=O)Nc1ccc(F)cc1F)n1c2ccccc2c2nc(=O)cc(C)n21 (centres undefined) | 0 | 0 | 0 | 0 | - | -
SMILES | GPR151 activ | FBW7 activator | MITF primary | TEAD-YAP inh | MITF inh conf | AlphaScreen intf2
CCOC(=O)CSc1nc2c(c(=O)n1-c1ccccc1C)C1(CCCCC1)Cc1ccccc1-2 | 0 | 0 | 0 | 0 | - | -
COC(=O)C1=C(C(=O)OC)SC(=C2C(=S)C(C)(C)N(C(=O)c3ccccc3)c3ccc(C)cc32)S1 | 0 | 0 | 0 | 0 | - | -
O=C(Nc1ccccc1Cl)N(CCCO)Cc1cc2cc3c(cc2[nH]c1=O)OCCO3 | 0 | 0 | 0 | 0 | - | -
O=C1c2cccnc2C(=O)N1c1ccc(F)cc1 | 0 | 0 | 51 | 0 | 0 | 0
COc1cccc(-c2cnc(NCc3ccc(F)cc3F)n2C)c1 | 0 | 0 | 51.0 | 0 | 0 | 0
CCn1nnc(NC(=O)c2ccccc2)n1 | 0 | 0 | 58 | 0 | 0 | 0
COc1cc(CN2CCN(Cc3ccc(Br)cc3)CC2)cc(OC)c1OC | 0 | 0 | 81 | 0 | 0 | 0
CCOc1c(Cl)cc(C(=O)NC(C)(C)C)cc1Cl | 0 | 0 | 0 | 0 | - | -
Cc1ccc(OCCOCCN2CCN(C)CC2)c(C)c1 | 0 | 0 | 65 | 0 | 0 | 0
Cn1nccc1C(=O)Nc1nc2ccccc2s1 | 0 | 0 | 0 | 0 | - | -
CCCCC(CCCC)(Nc1ccc(F)c(F)c1)C(=O)NNc1ccccc1 | 0 | 0 | 61 | 0 | 0 | 0
COc1ccc(C2C(C(=O)OC(C)C)=C(C)NC3=C2C(=O)CC(C)(C)C3)c(OC)c1OC (centres undefined) | 0 | 0 | 0 | 0 | - | -
